Percent Effect data for eight compounds are collected here from ChEMBL document CHEMBL3988442, “University of Dundee, Small-Polar-MMV Screening Library” (2021).

Holding throughout (parameters): scale not given: direction of the effect not stated beside the values
The target of experiment [1] is Protein translocase subunit SecA (Escherichia coli (strain K12)) (UniProt P10408). Description: Assay to Identify E. coli SecA ATPase Inhibitors. Type of experiment: functional. As to conditions: 30 µM.
For experiment [2], the target named is T1, Ubiquitin-activating enzyme e1, putative (Leishmania donovani (strain BPK282A1)) (UniProt E9BSI1).
T1 sequence (whole entry): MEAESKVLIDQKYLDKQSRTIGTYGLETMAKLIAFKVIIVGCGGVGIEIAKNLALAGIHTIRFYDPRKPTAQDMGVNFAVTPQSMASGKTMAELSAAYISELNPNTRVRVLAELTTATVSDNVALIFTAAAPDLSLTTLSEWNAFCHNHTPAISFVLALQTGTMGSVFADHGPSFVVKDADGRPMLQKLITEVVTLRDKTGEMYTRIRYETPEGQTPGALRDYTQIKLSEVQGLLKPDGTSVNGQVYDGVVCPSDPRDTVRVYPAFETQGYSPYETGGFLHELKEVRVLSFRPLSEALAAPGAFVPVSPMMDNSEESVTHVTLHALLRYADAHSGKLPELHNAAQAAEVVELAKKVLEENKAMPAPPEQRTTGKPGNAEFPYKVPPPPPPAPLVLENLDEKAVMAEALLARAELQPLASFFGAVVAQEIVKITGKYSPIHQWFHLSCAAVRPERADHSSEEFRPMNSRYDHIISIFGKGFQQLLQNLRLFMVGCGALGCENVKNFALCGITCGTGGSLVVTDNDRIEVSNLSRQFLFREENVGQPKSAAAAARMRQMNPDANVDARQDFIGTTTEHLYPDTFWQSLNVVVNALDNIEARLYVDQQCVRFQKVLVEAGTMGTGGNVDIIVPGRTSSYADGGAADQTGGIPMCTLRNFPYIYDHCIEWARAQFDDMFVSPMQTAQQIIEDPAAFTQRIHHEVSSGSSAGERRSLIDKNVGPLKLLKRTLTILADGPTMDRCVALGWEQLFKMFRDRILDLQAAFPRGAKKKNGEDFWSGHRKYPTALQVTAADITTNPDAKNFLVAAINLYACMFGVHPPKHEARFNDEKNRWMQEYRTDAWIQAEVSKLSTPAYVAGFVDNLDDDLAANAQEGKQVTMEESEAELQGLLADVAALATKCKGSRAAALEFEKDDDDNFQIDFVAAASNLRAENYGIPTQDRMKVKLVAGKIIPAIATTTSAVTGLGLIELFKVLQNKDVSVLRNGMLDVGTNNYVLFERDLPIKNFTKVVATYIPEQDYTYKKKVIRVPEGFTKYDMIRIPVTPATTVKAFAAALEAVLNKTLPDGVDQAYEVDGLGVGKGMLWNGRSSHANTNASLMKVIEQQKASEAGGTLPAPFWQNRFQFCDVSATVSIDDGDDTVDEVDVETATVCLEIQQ
Description: Leishmania donovani Ubiquitin Activating Enzyme (LdE1). As to conditions: 30 µM. The experiment is classed as functional.

Experiment [3] concerns the target AMP-activated protein kinase, AMPK (Homo sapiens) (UniProt P54646+O43741+P54619+Q9UGJ0+Q9Y478+Q13131+Q9UGI9). Description: AMP-dependent Kinase enzyme assay. An in vitro enzyme assay that detects ADP turnover that is directly proportional to AMPK activity. This uses naive AMPK that is activated during the assay with MK-8722. The experiment is classed as functional. Particulars: 30 µM.

Experiment [4] deals with Sialic acid-binding Ig-like lectin 9 (Homo sapiens) (UniProt Q9Y336). The experiment in a line: Hs-Siglec9 ALPHAscreen SOP 20170721. As to conditions: 10 µM. A general note: Bead proximity is the source of the signal in Alpha formats.
Another experiment has as its system Trypanosoma cruzi. Description: Trypanosoma cruzi phosphomannomutase and mannose-1-phosphate guanylyltransferase assay. Type of experiment: functional. As to conditions: 10 µM.
Experiment [5] deals with T2, Arginase-2, mitochondrial (Homo sapiens) (UniProt P78540).
T2 sequence (whole entry): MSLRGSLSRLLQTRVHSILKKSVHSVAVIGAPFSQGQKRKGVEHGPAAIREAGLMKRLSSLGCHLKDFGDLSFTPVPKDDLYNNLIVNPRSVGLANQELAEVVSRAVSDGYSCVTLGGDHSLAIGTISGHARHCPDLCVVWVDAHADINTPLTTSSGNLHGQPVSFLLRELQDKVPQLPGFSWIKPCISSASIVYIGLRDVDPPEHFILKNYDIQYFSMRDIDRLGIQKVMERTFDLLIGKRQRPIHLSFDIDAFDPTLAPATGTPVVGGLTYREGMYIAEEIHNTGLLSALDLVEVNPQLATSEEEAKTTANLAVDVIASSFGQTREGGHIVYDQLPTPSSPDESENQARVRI
Description: in vitro enzyme assay to detect the production of urea directly proportional to the activity of Arginase II. Further: in the data most compounds retested in dose-response had high values. Type of experiment: functional. Particulars: 33.3 µM.

Experiment [6] addresses T3, Proteasome subunit beta (Trypanosoma cruzi) (UniProt O96673).
T3 sequence (whole entry): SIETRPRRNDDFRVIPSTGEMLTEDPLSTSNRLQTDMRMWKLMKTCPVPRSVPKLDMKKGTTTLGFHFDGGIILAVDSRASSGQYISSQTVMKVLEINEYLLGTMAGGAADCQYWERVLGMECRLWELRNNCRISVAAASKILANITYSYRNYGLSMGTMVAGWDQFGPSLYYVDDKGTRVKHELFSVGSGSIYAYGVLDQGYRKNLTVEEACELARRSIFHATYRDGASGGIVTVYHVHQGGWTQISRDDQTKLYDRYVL
Description: Trypanosoma cruzi proteasome chymotrypsin-like activity (TcProtChymo) assay. Further: in the data most compounds retested in dose-response had high values. The experiment is classed as functional. As to conditions: 9.37 µM.

The species entered for a further experiment is Homo sapiens. Description: To identify inhibition of the IFN signalling (Jak-Stat) pathway via expression of an eGFP reporter gene under the control of an IFN-stimulated response element (ISRE) containing MxA promoter. Type of experiment: functional. As to conditions: 30 µM. In general terms: Reporter assays use an easily measured gene product as a stand-in for the process of interest.

The target of experiment [7] is T4, Tyrosyl-tRNA synthetase, putative (Trypanosoma cruzi (strain CL Brener)) (UniProt Q4DSP6).
T4 sequence (whole entry): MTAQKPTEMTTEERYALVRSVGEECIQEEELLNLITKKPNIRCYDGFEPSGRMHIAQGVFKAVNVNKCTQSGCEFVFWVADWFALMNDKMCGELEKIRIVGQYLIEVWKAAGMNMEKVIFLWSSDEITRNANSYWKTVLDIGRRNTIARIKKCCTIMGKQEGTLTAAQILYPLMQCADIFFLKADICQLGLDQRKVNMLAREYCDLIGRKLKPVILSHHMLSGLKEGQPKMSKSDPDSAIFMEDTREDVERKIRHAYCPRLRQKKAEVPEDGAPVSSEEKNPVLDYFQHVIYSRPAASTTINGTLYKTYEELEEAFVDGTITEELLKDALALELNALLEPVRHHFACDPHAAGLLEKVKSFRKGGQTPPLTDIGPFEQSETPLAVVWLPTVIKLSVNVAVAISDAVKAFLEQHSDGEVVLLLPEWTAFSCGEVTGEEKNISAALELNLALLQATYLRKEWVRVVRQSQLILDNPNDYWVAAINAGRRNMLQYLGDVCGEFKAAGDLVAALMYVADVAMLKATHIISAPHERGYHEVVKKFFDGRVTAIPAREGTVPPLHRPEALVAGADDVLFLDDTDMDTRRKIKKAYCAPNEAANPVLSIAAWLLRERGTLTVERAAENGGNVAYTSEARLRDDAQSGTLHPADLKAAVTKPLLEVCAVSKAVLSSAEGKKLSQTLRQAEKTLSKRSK
Description: Trypanosoma cruzi tyrosyl tRNA synthetase (TcYRS) _High Tyrosine SOP. Further: in the data most compounds retested in dose-response had high values. Type of experiment: functional. Particulars: 30 µM.

The target in experiment [8] is T4, Tyrosyl-tRNA synthetase, putative (Trypanosoma cruzi (strain CL Brener)). The experiment in a line: Trypanosoma cruzi tyrosyl tRNA synthetase (TcYRS) SOP. The experiment is classed as functional. As to conditions: 30 µM.
Experiment [9] has as its target Chromo domain-containing protein 1 (Saccharomyces cerevisiae (strain ATCC 204508 / S288c) (Baker's yeast)) (UniProt P32657). Description: ScCHD-1 Enzyme Inhibition Assay. Further: in the data most compounds retested in dose-response had high values. The experiment is classed as functional. As to conditions: 30 µM.

For some of these results: Results with a measured potency or affinity are listed apart.

Chain of Protein translocase subunit SecA (Escherichia coli (strain K12)) (P10408 whole entry): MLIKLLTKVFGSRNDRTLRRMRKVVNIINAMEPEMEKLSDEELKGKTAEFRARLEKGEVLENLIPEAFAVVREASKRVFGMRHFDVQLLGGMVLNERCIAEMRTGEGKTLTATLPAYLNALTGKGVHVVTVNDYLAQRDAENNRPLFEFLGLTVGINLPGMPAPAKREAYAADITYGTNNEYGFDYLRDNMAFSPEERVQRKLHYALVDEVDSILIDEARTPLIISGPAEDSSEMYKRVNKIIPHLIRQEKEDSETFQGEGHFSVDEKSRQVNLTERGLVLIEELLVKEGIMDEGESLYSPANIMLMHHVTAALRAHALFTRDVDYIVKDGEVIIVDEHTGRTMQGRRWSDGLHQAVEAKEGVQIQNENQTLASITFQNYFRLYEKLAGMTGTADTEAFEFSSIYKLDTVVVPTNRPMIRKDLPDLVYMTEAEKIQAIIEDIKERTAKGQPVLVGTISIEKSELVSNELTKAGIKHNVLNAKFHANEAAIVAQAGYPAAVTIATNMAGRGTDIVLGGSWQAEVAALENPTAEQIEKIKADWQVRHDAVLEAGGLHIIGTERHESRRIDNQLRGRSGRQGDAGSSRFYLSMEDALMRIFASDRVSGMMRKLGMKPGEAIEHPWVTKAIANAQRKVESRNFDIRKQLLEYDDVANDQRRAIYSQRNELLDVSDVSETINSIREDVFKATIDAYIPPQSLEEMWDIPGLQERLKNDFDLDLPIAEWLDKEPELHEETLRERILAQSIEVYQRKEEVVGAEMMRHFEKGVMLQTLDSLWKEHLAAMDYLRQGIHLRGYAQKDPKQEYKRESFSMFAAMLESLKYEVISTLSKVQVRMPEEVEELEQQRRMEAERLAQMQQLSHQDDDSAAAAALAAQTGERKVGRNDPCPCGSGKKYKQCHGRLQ
Chain of Chromo domain-containing protein 1 (Saccharomyces cerevisiae (strain ATCC 204508 / S288c) (Baker's yeast)) (P32657 whole entry, the tested form may be a part): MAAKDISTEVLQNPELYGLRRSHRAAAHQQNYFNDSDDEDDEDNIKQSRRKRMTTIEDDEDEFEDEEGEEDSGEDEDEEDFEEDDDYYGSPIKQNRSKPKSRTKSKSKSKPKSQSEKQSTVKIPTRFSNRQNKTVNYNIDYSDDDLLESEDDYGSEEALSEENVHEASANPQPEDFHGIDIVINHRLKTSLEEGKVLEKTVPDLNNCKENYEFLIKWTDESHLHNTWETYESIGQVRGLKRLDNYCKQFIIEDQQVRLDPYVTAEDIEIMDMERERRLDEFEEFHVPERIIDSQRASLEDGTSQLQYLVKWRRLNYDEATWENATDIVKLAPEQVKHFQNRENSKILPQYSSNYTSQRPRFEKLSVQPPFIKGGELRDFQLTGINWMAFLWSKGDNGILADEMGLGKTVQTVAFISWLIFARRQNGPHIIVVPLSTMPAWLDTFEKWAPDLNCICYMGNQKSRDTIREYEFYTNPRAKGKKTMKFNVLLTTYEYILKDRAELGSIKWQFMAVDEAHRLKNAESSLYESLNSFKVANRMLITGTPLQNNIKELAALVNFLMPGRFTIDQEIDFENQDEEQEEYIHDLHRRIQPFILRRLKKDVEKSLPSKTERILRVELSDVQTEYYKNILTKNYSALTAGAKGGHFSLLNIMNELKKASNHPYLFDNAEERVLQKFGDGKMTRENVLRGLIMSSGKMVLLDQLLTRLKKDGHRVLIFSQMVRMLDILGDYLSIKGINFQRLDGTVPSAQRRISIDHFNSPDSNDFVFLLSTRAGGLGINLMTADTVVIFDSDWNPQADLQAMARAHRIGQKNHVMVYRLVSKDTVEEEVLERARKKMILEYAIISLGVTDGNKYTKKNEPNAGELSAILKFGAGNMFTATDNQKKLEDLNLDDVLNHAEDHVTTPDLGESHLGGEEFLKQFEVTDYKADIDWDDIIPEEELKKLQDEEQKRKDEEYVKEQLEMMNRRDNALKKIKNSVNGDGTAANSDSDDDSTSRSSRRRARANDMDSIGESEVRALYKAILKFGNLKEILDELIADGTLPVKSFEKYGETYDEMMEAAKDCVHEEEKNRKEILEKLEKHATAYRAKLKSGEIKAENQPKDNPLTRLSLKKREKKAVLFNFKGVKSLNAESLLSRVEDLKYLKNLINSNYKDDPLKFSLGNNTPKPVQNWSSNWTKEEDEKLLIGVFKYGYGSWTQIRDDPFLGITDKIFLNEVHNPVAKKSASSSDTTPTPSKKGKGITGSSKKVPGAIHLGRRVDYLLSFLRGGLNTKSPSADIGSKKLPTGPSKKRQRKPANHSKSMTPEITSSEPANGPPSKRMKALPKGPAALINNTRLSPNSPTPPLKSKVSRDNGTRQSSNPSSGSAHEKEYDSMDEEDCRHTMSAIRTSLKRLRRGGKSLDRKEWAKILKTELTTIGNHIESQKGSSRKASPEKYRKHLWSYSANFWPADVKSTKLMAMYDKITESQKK
Chain of Sialic acid-binding Ig-like lectin 9 (Homo sapiens) (Q9Y336 whole entry): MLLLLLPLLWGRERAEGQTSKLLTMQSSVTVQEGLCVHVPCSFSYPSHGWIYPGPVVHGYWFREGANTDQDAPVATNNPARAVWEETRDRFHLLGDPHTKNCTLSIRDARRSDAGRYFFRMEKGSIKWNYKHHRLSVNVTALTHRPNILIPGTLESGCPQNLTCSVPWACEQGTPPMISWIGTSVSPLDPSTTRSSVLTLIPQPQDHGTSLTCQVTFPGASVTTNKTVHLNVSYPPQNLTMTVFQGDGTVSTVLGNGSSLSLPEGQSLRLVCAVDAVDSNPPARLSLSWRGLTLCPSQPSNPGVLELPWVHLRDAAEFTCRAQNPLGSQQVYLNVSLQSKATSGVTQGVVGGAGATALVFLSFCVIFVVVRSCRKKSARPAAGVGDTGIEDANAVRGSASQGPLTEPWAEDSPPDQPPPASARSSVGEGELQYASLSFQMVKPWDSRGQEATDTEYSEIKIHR

On to `O=C(O)[C@@H]1CN(C(=O)c2ccc3[nH]nnc3c2)C[C@H]1c1cccc(F)c1`, for which the Percent Effect in experiment [1] is -4.68%; in experiment [2], 11%; in [3], -5.72%; in experiment [4], 8.16%; in the experiment on Trypanosoma cruzi, 6.94%; in experiment [5], -3.99%. Besides, the Percent Effect in experiment [6] was 12.6%; in the experiment listed under Homo sapiens, 3.52%; in experiment [7], 4.17%; in experiment [8], 8.64%; in experiment [9], -2.47%.
In the case of `Cc1nn(-c2ccccc2)nc1C(=O)N1CCCC1c1cnn(C)c1` (stereo not drawn), the Percent Effect in [1] was -5.15%; in experiment [2], 0%; in [3] it was -0.474%; in experiment [4] it was 2.1%; in the experiment with Trypanosoma cruzi it was -2.32%; in experiment [5], -4.99%. Moreover, the Percent Effect in experiment [6] turned out to be 0.539%; in the experiment filed under Homo sapiens, 12.6%; in experiment [7] it was 2.97%; in experiment [8] it was 6.1%; in [9] it was 7.07%.
Regarding `CN(CC(=O)N(C)C1CCCCC1)C1CCc2ccccc21` (stereo not drawn), the Percent Effect is -3.95% in experiment [1]; 7.89% in [2]; 6.4% in experiment [3]; -4.14% in experiment [4]; -7.14% with Trypanosoma cruzi; 3.45% in experiment [5]. The Percent Effect was 7.35% in experiment [6]; 15.2% in the experiment listed under Homo sapiens; 2.45% in experiment [7]; 9.76% in experiment [8]; -6.2% in experiment [9].
Consider `CCO[C@@H]1CCN(C(=O)c2ccc[nH]2)[C@@H]1Cc1cnn(C)c1`, for which the Percent Effect in [1] was -3.08%; in experiment [2], 0%; in [3], 17.3%; in [4], -3.48%; in the experiment with Trypanosoma cruzi it was -5.91%; in experiment [5], 3.5%. The Percent Effect in experiment [6] is 2.56%; in the experiment listed under Homo sapiens it was 19.4%; in experiment [7] it was 4.25%; in experiment [8], 3.85%; in experiment [9], -2.5%.
Take `COCC(=O)N1CCCC2(CCN(c3ccsc3)C2=O)C1` (stereo not drawn): the Percent Effect in experiment [1] was -5.59%; in experiment [2], 2.67%; in experiment [3] it was 5.83%; in [4], -0.603%; in the experiment on Trypanosoma cruzi, -1.18%; in experiment [5], -0.699%. For the same compound, the Percent Effect in [6] is -5.73%; in the experiment listed under Homo sapiens, 26.1%; in experiment [7] it was 0%; in experiment [8] it was -1.28%; in experiment [9], 4.35%.
As to `N#Cc1ccnc(N2CCC(c3nccn3Cc3cscn3)CC2)c1`, the Percent Effect in experiment [1] is -1.75%; in experiment [2], 13.3%; in experiment [3], 2.35%; in experiment [4], 5.36%; in the experiment with Trypanosoma cruzi, 3.8%; in [5], 0%. Also, the Percent Effect in experiment [6] is 15.5%; in the experiment listed under Homo sapiens it was 21.8%; in [7] it was 4.92%; in experiment [8], 13.6%; in experiment [9], -7.45%.
As for `O=C(NCCN1CCOCC1)c1n[nH]c(=O)c2ccccc12`, the Percent Effect in experiment [1] is -3.44%; in experiment [2] it was 28.6%; in [3], -3.48%; in experiment [4], 5.43%; with Trypanosoma cruzi, 6.37%; in experiment [5], -3.56%. In addition, the Percent Effect was 14.2% in experiment [6]; 12.3% in the experiment listed under Homo sapiens; 4.85% in experiment [7]; 21.9% in [8]; -9.16% in [9].
Regarding `O=C(Cn1cc(I)cn1)N1CCCC1`, the Percent Effect was 0.0934% in experiment [1]; -1.33% in experiment [2]; -2.19% in experiment [3]; 10.5% in [4]; 2.55% in the experiment with Trypanosoma cruzi; -2.64% in experiment [5]. In addition, the Percent Effect is 7.02% in experiment [6]; 20.5% in the experiment filed under Homo sapiens; 5.29% in experiment [7]; 5.13% in experiment [8]; -2.75% in experiment [9].
